Results reported in PubChem BioAssay AID1159580 (chemical genetic matrix, 2015).
Where “and” joins values, the source holds several entries; their conditions need not be identical. Identical values can stand only once. Among all 5,500 compounds or so, about 2,000 (36%) were called active. Not shown: some 18% with an inconclusive outcome. Rule as the data show it: active = normalized growth mostly below about 0.91 (no sharp cut-off); inconclusive = no clear call, values can overlap the other calls; inactive = mostly above about 0.92. The list shows a part of the results.

Assay: chemical genetic growth profiling, strain panel (AID 1159580);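 also: tested at 20 µM; growth read once vehicle control cultures reached saturation at 30 °C; 1 = growth at the plate median or of vehicle wells; lower values mean less growth of the strain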
Conditions: growth OD

Measured: normalized growth

O=c1[nH]cc(F)c(=O)[nH]1
inactive: S. cerevisiae deletion strains, locus YKL068W, stronger effect = lower value 0.995 | S. cerevisiae deletion strains, locus YKL085W, strain MDH1 (second series), stronger effect = lower value 0.965 | S. cerevisiae deletion strains, locus YKL085W, strain MDH1, stronger effect = lower value 0.965 | S. cerevisiae deletion strains, locus YKR091W, strain srl3, stronger effect = lower value 1.01 | S. cerevisiae deletion strains, locus YLR102C, strain apc9, stronger effect = lower value 0.943 | S. cerevisiae deletion strains, locus YLR262C, strain YPT6, stronger effect = lower value 0.647 | S. cerevisiae deletion strains, locus YLR330W, strain CHS5, stronger effect = lower value 0.966 | S. cerevisiae deletion strains, locus YMR078C, strain ctf18, stronger effect = lower value 0.994 | S. cerevisiae deletion strains, locus YMR205C, strain PFK2, stronger effect = lower value 0.919 | S. cerevisiae deletion strains, locus YMR263W, strain SAP30, stronger effect = lower value 0.957 and 1.01 | S. cerevisiae deletion strains, locus YMR307W, strain GAS1, stronger effect = lower value 0.901 and 0.99 | S. cerevisiae deletion strains, locus YNL175C, strain NOP13, stronger effect = lower value 1.03 | S. cerevisiae deletion strains, locus YNL197C, strain WHI3, stronger effect = lower value 1.01 | S. cerevisiae deletion strains, locus YNL224C, strain SQS1, stronger effect = lower value 0.929 | S. cerevisiae deletion strains, locus YOR061W, strain CKA2, stronger effect = lower value 0.947 | S. cerevisiae deletion strains, locus YOR083W, strain WHI5 (second series), stronger effect = lower value 1.03 | S. cerevisiae deletion strains, locus YOR144C, strain elg1, stronger effect = lower value 0.999 | S. cerevisiae deletion strains, locus YOR316C, strain cot1, stronger effect = lower value 0.958 | S. cerevisiae deletion strains, locus YPL055C, strain LGE1, stronger effect = lower value 0.955 | S. cerevisiae deletion strains, locus YPL241C, strain CIN2, stronger effect = lower value 1.03 | S. cerevisiae deletion strains, locus YPR119W, strain clb2, stronger effect = lower value 1.03 | S. cerevisiae deletion strains, locus YPR141C, strain kar3, stronger effect = lower value 1.03 | S. cerevisiae deletion strains, locus YPR163C, strain tif3, stronger effect = lower value 0.981
active: S. cerevisiae deletion strains, locus YKL009W, strain mrt4, stronger effect = lower value 0.862 | S. cerevisiae deletion strains, locus YKL160W, strain elf1, stronger effect = lower value 0.671 | S. cerevisiae deletion strains, locus YKL190W, strain CNB1, stronger effect = lower value 0.858 | S. cerevisiae deletion strains, locus YKR001C, strain vps1, stronger effect = lower value 0.471 | S. cerevisiae deletion strains, locus YKR026C, strain gcn3, stronger effect = lower value 0.83 | S. cerevisiae deletion strains, locus YLL001W, strain dnm1, stronger effect = lower value 0.456 | S. cerevisiae deletion strains, locus YLL026W, stronger effect = lower value 0.588 | S. cerevisiae deletion strains, locus YLL041C, strain sdh2, stronger effect = lower value 0.849 | S. cerevisiae deletion strains, locus YLR027C, strain aat2, stronger effect = lower value 0.537 | S. cerevisiae deletion strains, locus YLR039C, strain RIC1, stronger effect = lower value 0.601 | S. cerevisiae deletion strains, locus YLR058C, strain SHM2, stronger effect = lower value 0.746 | S. cerevisiae deletion strains, locus YLR113W, strain HOG1, stronger effect = lower value 0.772 | S. cerevisiae deletion strains, locus YLR221C, strain rsa3, stronger effect = lower value 0.411 | S. cerevisiae deletion strains, locus YLR258W, strain gsy2, stronger effect = lower value 0.542 | S. cerevisiae deletion strains, locus YLR262C, strain YPT6 (second series), stronger effect = lower value 0.63 | S. cerevisiae deletion strains, locus YLR268W, strain sec22, stronger effect = lower value 0.726 | S. cerevisiae deletion strains, locus YLR320W, strain mms22, stronger effect = lower value 0.509 | S. cerevisiae deletion strains, locus YLR342W, strain FKS1 (second series), stronger effect = lower value 0.743 | S. cerevisiae deletion strains, locus YLR342W, strain FKS1, stronger effect = lower value 0.807 | S. cerevisiae deletion strains, locus YLR357W, strain rsc2, stronger effect = lower value 0.775 | S. cerevisiae deletion strains, locus YLR370C, strain arc18, stronger effect = lower value 0.562 | S. cerevisiae deletion strains, locus YLR371W, strain rom2, stronger effect = lower value 0.867 | S. cerevisiae deletion strains, locus YLR384C, strain iki3, stronger effect = lower value 0.809 | S. cerevisiae deletion strains, locus YLR418C, strain cdc73, stronger effect = lower value 0.819 | S. cerevisiae deletion strains, locus YML016C, strain PPZ1, stronger effect = lower value 0.864 | S. cerevisiae deletion strains, locus YML032C, strain rad52, stronger effect = lower value 0.642 | S. cerevisiae deletion strains, locus YML120C, strain ndi1, stronger effect = lower value 0.464 | S. cerevisiae deletion strains, locus YML124C, strain tub3, stronger effect = lower value 0.914 | S. cerevisiae deletion strains, locus YMR058W, strain fet3, stronger effect = lower value 0.562 | S. cerevisiae deletion strains, locus YMR125W, strain sto1, stronger effect = lower value 1.12 [resistant] | S. cerevisiae deletion strains, locus YMR129W, stronger effect = lower value 0.701 | S. cerevisiae deletion strains, locus YMR223W, strain ubp8, stronger effect = lower value 0.613 | S. cerevisiae deletion strains, locus YMR231W, strain pep5, stronger effect = lower value 0.793 | S. cerevisiae deletion strains, locus YNL067W, strain RPL9B, stronger effect = lower value 0.84 | S. cerevisiae deletion strains, locus YNL071W, strain lat1, stronger effect = lower value 0.698 | S. cerevisiae deletion strains, locus YNL128W, strain TEP1, stronger effect = lower value 0.784 | S. cerevisiae deletion strains, locus YNL183C, strain NPR1, stronger effect = lower value 0.611 | S. cerevisiae deletion strains, locus YNL209W, strain ssb2, stronger effect = lower value 0.647 | S. cerevisiae deletion strains, locus YNL233W, strain BNI4, stronger effect = lower value 0.843 | S. cerevisiae deletion strains, locus YNL248C, strain rpa49, stronger effect = lower value 0.346 | S. cerevisiae deletion strains, locus YNL250W, strain rad50, stronger effect = lower value 0.848 | S. cerevisiae deletion strains, locus YNL271C, strain bni1, stronger effect = lower value 0.811 | S. cerevisiae deletion strains, locus YNL298W, strain CLA4, stronger effect = lower value 0.905 | S. cerevisiae deletion strains, locus YNL307C, strain MCK1, stronger effect = lower value 0.756 | S. cerevisiae deletion strains, locus YNL322C, strain KRE1 (second series), stronger effect = lower value 0.65 | S. cerevisiae deletion strains, locus YNR049C, strain mso1, stronger effect = lower value 0.647 | S. cerevisiae deletion strains, locus YNR052C, strain pop2, stronger effect = lower value 0.909 | S. cerevisiae deletion strains, locus YOL012C, strain htz1 2.56 [resistant] | S. cerevisiae deletion strains, locus YOL147C, strain pex11, stronger effect = lower value 0.796 | S. cerevisiae deletion strains, locus YOR001W, strain rrp6, stronger effect = lower value 0.193 | S. cerevisiae deletion strains, locus YOR069W, strain VPS5, stronger effect = lower value 0.858 | S. cerevisiae deletion strains, locus YOR070C, strain gyp1, stronger effect = lower value 0.622 | S. cerevisiae deletion strains, locus YOR080W, strain dia2, stronger effect = lower value 0.809 | S. cerevisiae deletion strains, locus YOR083W, strain WHI5, stronger effect = lower value 0.686 | S. cerevisiae deletion strains, locus YOR106W, strain vam3, stronger effect = lower value 0.394 | S. cerevisiae deletion strains, locus YOR136W, strain idh2, stronger effect = lower value 0.902 | S. cerevisiae deletion strains, locus YOR184W, strain ser1, stronger effect = lower value 0.561 | S. cerevisiae deletion strains, locus YOR231W, strain MKK1, stronger effect = lower value 0.549 | S. cerevisiae deletion strains, locus YOR265W, strain rbl2, stronger effect = lower value 0.654 | S. cerevisiae deletion strains, locus YOR270C, strain vph1, stronger effect = lower value 0.397 | S. cerevisiae deletion strains, locus YOR290C, strain snf2, stronger effect = lower value 0.415 | S. cerevisiae deletion strains, locus YPL051W, strain arl3, stronger effect = lower value 0.598 | S. cerevisiae deletion strains, locus YPL078C, strain atp4, stronger effect = lower value 0.482 | S. cerevisiae deletion strains, locus YPL106C, strain sse1, stronger effect = lower value 0.709 | S. cerevisiae deletion strains, locus YPL240C, strain hsp82, stronger effect = lower value 0.671 | S. cerevisiae deletion strains, locus YPL256C, strain CLN2, stronger effect = lower value 0.714 | S. cerevisiae deletion strains, locus YPR167C, strain met16, stronger effect = lower value 0.831 | S. cerevisiae deletion strains, strain wtn01, stronger effect = lower value 0.635 | S. cerevisiae strains, strain wild type, stronger effect = lower value 0.776
